Test results reported in PubChem BioAssay (EPA / NIEHS).
Values joined by “and” are separate entries in the source; they are usually repeats but may differ in a detail not shown here. Identical values can stand only once. Active and inactive are the calls of the source. How the source made its calls: active means hit-call score of the fitted dose curve at least 0.9, where 1 is the maximum; inactive means score below 0.9.

How the values were obtained:
[1] = ATG_CRE_CIS: Attagene CIS-FACTORIAL HepG2 Assay for human cAMP Responsive Element (CRE) binding protein 3 (AID 2282926); settings: HepG2 CRE cis-reporter, Attagene multiplexed mRNA; actives raise or lower the signal
Outline: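 Multiplexed transcription-unit reporters transfected into HepG2; 24 h dosing; RT-PCR/capillary electrophoresis fluorescence read-out; bidirectional fit vs DMSO.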

[2] = target: CCAAT/enhancer-binding protein beta (Homo sapiens) (UniProt P17676); assay: ATG_C_EBP_CIS: Attagene CIS-FACTORIAL HepG2 Assay for human CCAAT/Enhancer Binding Protein (C/EBP) beta (AID 2282927); settings: HepG2 Attagene cis-factorial transcription factor reporter; actives raise or lower the signal
Outline: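 Endogenous transcription factor activity in human liver HepG2 cells is inferred from induction of a CEBPB-linked reporter mRNA. Exposure lasts 24 h; activity is fitted in both directions relative to DMSO.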

[3] = ATG_CMV_CIS: Attagene CIS-FACTORIAL HepG2 Assay for human CMV (Internal Marker) (AID 2282928); settings: HepG2 CMV promoter reporter, transcription factor profiling; actives raise or lower the signal;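 further: endpoint acts as a background internal control marker rather than a target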
Outline: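 Endogenous transcription factor activity read in HepG2 via transfected cis-promoter reporter units. After 24 h dosing, reporter mRNA measured by RT-PCR/capillary electrophoresis; gain or loss of signal fit relative to DMSO.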

[4] = ATG_DR4_LXR_CIS: Attagene CIS-FACTORIAL HepG2 Assay for human Liver X Receptor (LXR), DR4 submotif (AID 2282929); settings: HepG2 Attagene DR4 cis-reporter, mRNA transcription; AC50: actives raise or lower the signal unless noted; outcome: actives raise or lower the signal unless noted
Outline: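 Endogenous factor activity at a DR4 cis-element is read as reporter mRNA in transiently transfected HepG2 cells. Exposure lasts 24 h; transcripts are amplified, fluorescently labelled and sized by capillary electrophoresis, with DMSO as baseline.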

[5] = target: Aryl hydrocarbon receptor (Homo sapiens) (UniProt P35869); assay: ATG_Ahr_CIS: Attagene CIS-FACTORIAL HepG2 Assay for human Aryl Hydrocarbon Receptor (Ahr) (AID 2282930); settings: HepG2 AhR cis-factorial reporter transcription; actives raise or lower the signal
Outline: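 Transient MRTU transfection of HepG2 → 24 h compound exposure → total RNA, oligo(dT) RT → PCR, 6-FAM extension, HpaI cut → CE fluorescence. DMSO = baseline; bidirectional curve fit.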

[6] = ATG_AP_1_CIS: Attagene CIS-FACTORIAL HepG2 Assay for human Activator Protein 1 (AP-1) (AID 2282931); settings: HepG2 Attagene cis-factorial AP-1 reporter mRNA; actives raise or lower the signal
Outline: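 Fluorescence of labelled PCR fragments separated by capillary electrophoresis gives reporter mRNA levels. HepG2 with transfected cis-regulated reporter units, 24 h exposure; DMSO serves as baseline for bidirectional curve fits.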

[7] = ATG_AP_2_CIS: Attagene CIS-FACTORIAL HepG2 Assay for human Activator Protein 2 (AP-2) (AID 2282932); settings: HepG2 AP-2 cis-reporter, Attagene transcription factor profiling; AC50: actives raise or lower the signal unless noted; outcome: actives raise or lower the signal unless noted
Outline: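 Step one: transient transfection of HepG2 with reporter transcription units. Step two: 24 h chemical exposure. Step three: RNA extraction, RT-PCR, labelled fragment analysis by capillary electrophoresis; DMSO serves as baseline.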

[8] = ATG_BRE_CIS: Attagene CIS-FACTORIAL HepG2 Assay for human Bone Morphogenetic Protein (BMP) Response Element (BRE) (AID 2282933); settings: HepG2 BMP response element reporter, Attagene transcription factor profiling; actives raise or lower the signal
Outline: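 Fluorescence-labelled reporter cDNA fragments, separated by capillary electrophoresis, gave the signal for this component of a 52-readout multiplex. HepG2 cells were transfected, exposed to chemicals for 24 h, and compared with DMSO using bidirectional fitting.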

[9] = target: Retinoic acid receptor alpha (Homo sapiens) (UniProt P10276); assay: ATG_DR5_RAR_CIS: Attagene CIS-FACTORIAL HepG2 Assay for human Retinoic Acid Receptor Alpha (RARE), DR5 submotif (AID 2282934); settings: HepG2 Attagene cis-factorial RARE DR5 reporter, mRNA; actives raise or lower the signal;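 on AC50: reporter responds to endogenous RAR alpha beta and gamma in HepG2 not RARA alone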
Outline: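 Transient MRTU transfection of HepG2; 24 h compound treatment; TriZol RNA, oligo(dT) RT, PCR, FAM labelling, capillary electrophoresis. Bidirectional fit vs DMSO. Endogenous TF activity at DR5 RARE.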

[10] = target: Transcription factor E2F1 (Homo sapiens) (UniProt Q01094); assay: ATG_E2F_CIS: Attagene CIS-FACTORIAL HepG2 Assay for human E2F Transcription Factor 1 (AID 2282935); settings: HepG2 Attagene cis-reporter, E2F reporter RNA transcripts; actives raise or lower the signal
Outline: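 Total RNA from 24 h-treated, reporter-transfected HepG2 cells undergoes DNase I treatment, oligo(dT) reverse transcription, PCR and 6-FAM primer extension before capillary electrophoresis.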

[11] = ATG_E_Box_CIS: Attagene CIS-FACTORIAL HepG2 Assay for human Enhancer Box (E-box) (AID 2282936); settings: HepG2 E-box cis-reporter transcription, actives raise or lower the signal
Outline: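 DMSO served as negative control and baseline for bidirectional fitting. Human hepatoma HepG2 cells, transiently transfected with cis-reporter constructs, were dosed 24 h; reporter mRNA read by RT-PCR and capillary electrophoresis.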

Measured: AC50

Aryl hydrocarbon receptor (Homo sapiens), sequence (P35869 whole entry, looked up): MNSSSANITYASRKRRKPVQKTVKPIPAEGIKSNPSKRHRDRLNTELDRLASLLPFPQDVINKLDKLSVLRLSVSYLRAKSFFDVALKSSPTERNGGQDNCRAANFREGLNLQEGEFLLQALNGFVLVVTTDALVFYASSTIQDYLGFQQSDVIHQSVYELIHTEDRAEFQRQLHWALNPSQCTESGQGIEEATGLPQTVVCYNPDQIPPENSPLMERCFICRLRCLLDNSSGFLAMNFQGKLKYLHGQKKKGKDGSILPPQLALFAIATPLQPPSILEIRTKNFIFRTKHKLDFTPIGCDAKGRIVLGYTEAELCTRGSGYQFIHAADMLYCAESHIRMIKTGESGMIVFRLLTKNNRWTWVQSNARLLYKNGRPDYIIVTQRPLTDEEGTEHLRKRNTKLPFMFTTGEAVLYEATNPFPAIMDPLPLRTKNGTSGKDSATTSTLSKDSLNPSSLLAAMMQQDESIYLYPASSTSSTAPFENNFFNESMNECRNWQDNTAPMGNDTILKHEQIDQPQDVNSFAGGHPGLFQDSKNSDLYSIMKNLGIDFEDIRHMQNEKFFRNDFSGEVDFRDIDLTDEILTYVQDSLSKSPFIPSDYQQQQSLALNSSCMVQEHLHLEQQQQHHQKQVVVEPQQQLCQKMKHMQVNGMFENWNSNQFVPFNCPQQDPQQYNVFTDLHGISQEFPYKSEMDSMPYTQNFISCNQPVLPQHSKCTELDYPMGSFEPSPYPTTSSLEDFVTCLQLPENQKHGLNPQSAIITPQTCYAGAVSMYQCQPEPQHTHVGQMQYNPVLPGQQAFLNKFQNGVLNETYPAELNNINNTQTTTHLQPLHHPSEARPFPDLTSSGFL
Transcription factor E2F1 (Homo sapiens), sequence (Q01094 whole entry, looked up): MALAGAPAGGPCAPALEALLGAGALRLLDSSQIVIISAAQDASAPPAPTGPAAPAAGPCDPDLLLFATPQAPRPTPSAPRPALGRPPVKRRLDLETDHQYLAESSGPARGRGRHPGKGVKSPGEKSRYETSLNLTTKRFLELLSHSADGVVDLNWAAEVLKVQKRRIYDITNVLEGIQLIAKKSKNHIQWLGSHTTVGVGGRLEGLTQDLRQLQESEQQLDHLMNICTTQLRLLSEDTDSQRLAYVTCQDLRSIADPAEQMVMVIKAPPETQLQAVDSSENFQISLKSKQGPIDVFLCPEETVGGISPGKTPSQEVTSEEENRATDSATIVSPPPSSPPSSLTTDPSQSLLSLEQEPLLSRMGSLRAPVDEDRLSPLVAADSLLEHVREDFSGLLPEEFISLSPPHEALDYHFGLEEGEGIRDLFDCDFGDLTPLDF
CCAAT/enhancer-binding protein beta (Homo sapiens), sequence (P17676 whole entry, looked up): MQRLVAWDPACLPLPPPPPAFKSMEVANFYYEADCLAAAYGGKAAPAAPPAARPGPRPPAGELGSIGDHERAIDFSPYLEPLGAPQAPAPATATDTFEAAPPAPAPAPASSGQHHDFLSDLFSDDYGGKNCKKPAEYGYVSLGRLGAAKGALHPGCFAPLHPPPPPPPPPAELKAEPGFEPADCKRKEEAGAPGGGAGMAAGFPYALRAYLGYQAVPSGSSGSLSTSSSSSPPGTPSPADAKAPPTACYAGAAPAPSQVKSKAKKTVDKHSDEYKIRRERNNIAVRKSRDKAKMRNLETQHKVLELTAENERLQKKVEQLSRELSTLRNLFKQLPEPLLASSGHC
Retinoic acid receptor alpha (Homo sapiens), sequence (P10276 whole entry, looked up): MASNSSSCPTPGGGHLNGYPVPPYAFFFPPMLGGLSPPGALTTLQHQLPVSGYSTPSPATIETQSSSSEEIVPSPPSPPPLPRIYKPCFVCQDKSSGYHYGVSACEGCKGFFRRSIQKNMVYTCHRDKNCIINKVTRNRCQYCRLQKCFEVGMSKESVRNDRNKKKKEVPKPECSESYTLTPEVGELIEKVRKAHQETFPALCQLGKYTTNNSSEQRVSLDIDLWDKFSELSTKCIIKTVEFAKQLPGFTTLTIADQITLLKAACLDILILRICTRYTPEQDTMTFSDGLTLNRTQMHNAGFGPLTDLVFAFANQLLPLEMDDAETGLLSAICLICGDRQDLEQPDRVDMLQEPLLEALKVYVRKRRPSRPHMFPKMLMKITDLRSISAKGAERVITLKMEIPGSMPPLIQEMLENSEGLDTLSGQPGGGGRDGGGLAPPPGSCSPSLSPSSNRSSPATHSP

CC1CNCC(C)O1 (stereo not given)
inactive: all assays above

Cc1cc(Cc2cc(C)cc(C(C)(C)C)c2O)c(O)c(C(C)(C)C)c1
active: [1] 23.7 µM | [2] 31.8 µM | [3] 7.15 µM | [4] 100 µM | [5] 55.6 µM | [6] 24.9 µM | [9] 11.4 µM | [10] 170 µM
inactive: [7] | [8] | [11]

Nc1cc(Cl)c(-c2cc(Cl)c(N)cc2Cl)cc1Cl
active: [3] 2.08 µM | [4] 2.65 µM | [6] 3.81 µM | [8] 21 µM
inactive: all other assays above

CCN(CC)CC
inactive: all assays above

COC(=O)C(F)(F)C(F)(F)C(F)(F)F
inactive: all assays above

c1cc[nH]c1
inactive: all assays above

COc1ccc(C#N)cc1
inactive: all assays above

C=CC(F)(F)C(F)(F)C(F)(F)C(F)(F)F
inactive: all assays above

NCc1cccc(CN)c1
not listed: [6]
inactive: all other assays above

Brc1cc(Br)c(Oc2c(Br)cc(Br)c(Br)c2Br)cc1Br
not listed: [7]
inactive: all other assays above

FC1(F)C=CC(F)(F)C1(F)F
not listed: [6]
inactive: all other assays above

CCOC(=O)c1nc(C(Cl)(Cl)Cl)n(-c2ccc(Cl)cc2Cl)n1
active: [3] 29.6 µM | [4] 48.5 µM | [6] 57.8 µM
not listed: [7] | [10]
inactive: all other assays above

CCN(CCC#N)c1ccccc1
not listed: [6] | [10]
inactive: all other assays above

FC(F)(F)C1(F)C(F)(F)C(F)(F)C(F)(F)C1(F)F
not listed: [6] | [7] | [10]
inactive: all other assays above

O=C1C=CC(=O)N1c1cccc(N2C(=O)C=CC2=O)c1
not listed: [7]
inactive: all other assays above

CC(C)(c1ccc(Oc2ccc(N)cc2)cc1)c1ccc(Oc2ccc(N)cc2)cc1
not listed: [6]
inactive: all other assays above

O=C(OC(=O)C(F)(F)C(F)(F)F)C(F)(F)C(F)(F)F
not listed: [6]
inactive: all other assays above

COC(=O)CC(C(C)=O)C(=O)OC (stereo not given)
not listed: [7]
inactive: all other assays above

NNC(=O)CCCCC(=O)NN
not listed: [7]
inactive: all other assays above

CCC(C)c1nccnc1OC (stereo not given)
not listed: [6] | [10]
inactive: all other assays above

FCOC(C(F)(F)F)C(F)(F)F
not listed: [6]
inactive: all other assays above

O=C(F)C(F)(F)C(F)(F)C(F)(F)C(F)F
not listed: [6] | [7]
inactive: all other assays above

CC=O
not listed: [6]
inactive: all other assays above

O=C1c2ccccc2C(=O)c2c(O)c(O)cc(O)c21
active: [3] 27.3 µM | [5] 0.303 µM | [11] 8.54 µM
not listed: [6] | [7]
inactive: all other assays above

O=C(O)C(F)(F)OC(F)(F)C(F)(F)OC(F)(F)C(F)(F)OC(F)(F)C(F)(F)C(F)(F)C(F)(F)F
active: [1] 37.7 µM and 27.1 µM | [4] 16.6 µM and 21.7 µM
not listed: [6] | [7] | [11]
inactive: all other assays above

CCCCCc1ccc(O)cc1
active: [3] 33.4 µM | [4] 33 µM | [5] 15 µM
not listed: [6] | [10]
inactive: all other assays above

O=C(Nc1cccc([N+](=O)[O-])c1)c1cc2ccccc2cc1O
active: [5] 0.411 µM | [8] 1.17 µM | [10] 2.35 µM
not listed: [6]
inactive: all other assays above

COc1cc(OC)nc(NC(=O)NS(=O)(=O)Nc2ccccc2C(=O)N(C)C)n1
not listed: [7] | [10]
inactive: all other assays above

CC[N+](CC)(CC)Cc1ccccc1
not listed: [6]
inactive: all other assays above

CCCCN(C)C
not listed: [6]
inactive: all other assays above

CC1COCc2cc3c(cc21)C(C)(C)C(C)C3(C)C (stereo not given)
active: [4] 158 µM | [5] 91.3 µM | [7] 173 µM | [9] 100 µM | [11] 179 µM
inactive: [1] | [2] | [3] | [8]

Brc1ccc(Oc2ccc(Br)cc2Br)cc1
not listed: [6] | [7]
inactive: all other assays above

CCCCCCc1ccc(N)cc1
active: [5] 45.5 µM
not listed: [6] | [7] | [10]
inactive: all other assays above

O=S(=O)(O)c1ccc2cc(O)ccc2c1
not listed: [6] | [10]
inactive: all other assays above

CCCC=O
not listed: [7] | [10]
inactive: all other assays above

FC(F)(F)C1(F)C(F)(F)C(F)(F)C(F)(F)C(F)(C(F)(F)F)C1(F)F (stereo not given)
not listed: [7]
inactive: all other assays above

COC(O)c1ccccc1 (stereo not given)
not listed: [6]
inactive: all other assays above

C[C@]12CC[C@@H]3c4ccc(O)cc4CC[C@H]3[C@@H]1CC[C@@H]2OC(=O)CCC1CCCC1
inactive: [1] | [6] | [9]
active: [2] 137 µM | [3] 25.3 µM | [4] 14.8 µM | [5] 126 µM | [8] 58.2 µM | [11] 73.3 µM

O=C(O)c1cccc(C(=O)O)n1
not listed: [7] | [11]
inactive: all other assays above

Cc1ccc(C)c(S(=O)(=O)O)c1
not listed: [6] | [7] | [10]
inactive: all other assays above

Cc1ccccc1OCC(=O)O
not listed: [6]
inactive: all other assays above

CN(CCO)S(=O)(=O)C(F)(F)C(F)(F)C(F)(F)C(F)(F)C(F)(F)C(F)(F)C(F)(F)C(F)(F)F
not listed: [6] | [10]
inactive: all other assays above

O=C(NCc1ncc(C(F)(F)F)cc1Cl)c1c(Cl)cccc1Cl
active: [4] 81.4 µM | [10] 43.1 µM
not listed: [7]
inactive: all other assays above

CCC(=O)C=Cc1ccc(OC)cc1
active: [4] 68.2 µM
not listed: [6]
inactive: all other assays above

COc1cc([N+](=O)[O-])ccc1N
not listed: [7]
inactive: all other assays above

CCCCCCC(C)(C)C(=O)O
active: [6] 137 µM
not listed: [7] | [10]
inactive: all other assays above
